Screens from PubChem.
Sampled rows, rich in hits. Any-hit rate of the full collection: about 8%.
RORg inh – inhibitors of mouse ROR gamma transcriptional activity. Drosophila S2 Gal4-RORgamma UAS-luciferase reporter, 20 h. 5.4% of 310,000 active. Potency, µM (doses to about 53.6 µM), actives largely listed as inhibitors. P51450; further: nearly all actives have a fitted effect of over 60% in size
Target sequence (P51450 whole entry, looked up, the tested form may be a part): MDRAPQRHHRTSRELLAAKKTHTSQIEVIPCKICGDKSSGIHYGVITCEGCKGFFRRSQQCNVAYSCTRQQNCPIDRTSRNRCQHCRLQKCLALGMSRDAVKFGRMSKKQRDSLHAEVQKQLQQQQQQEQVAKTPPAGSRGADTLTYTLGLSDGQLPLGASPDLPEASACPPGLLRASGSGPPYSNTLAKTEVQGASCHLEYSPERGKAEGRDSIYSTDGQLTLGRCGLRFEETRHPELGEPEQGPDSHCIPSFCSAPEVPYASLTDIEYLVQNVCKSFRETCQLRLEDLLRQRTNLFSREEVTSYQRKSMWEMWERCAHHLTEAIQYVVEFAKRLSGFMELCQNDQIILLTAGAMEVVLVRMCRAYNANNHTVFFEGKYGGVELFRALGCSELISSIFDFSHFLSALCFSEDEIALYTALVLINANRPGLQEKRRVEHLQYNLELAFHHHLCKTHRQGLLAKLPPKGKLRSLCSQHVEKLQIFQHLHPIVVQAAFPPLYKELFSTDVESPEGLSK
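Stably transfected Drosophila Schneider cells are the test system, with ROR gamma fused to Gal4 and luciferase under UAS control; luminescence is read after 20 hr of 700 uM copper sulfate induction at ambient temperature.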
FBPA coupling cs – counter-screen for Giardia aldolase inhibitors: coupling enzyme system; coupling enzyme system counterscreen, AmpLite Red fluorescence; activity change, negative = inhibition, % at 58.2 µM, hits read low; 0.67% of 290,000 active; AID 2472; in the data active means activity change below about -30%
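Compounds tested against the coupling enzymes alone at 57.5 uM final; readout was AmpLite Red fluorescence (525/598 nm) after 20 min at RT.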
ELG1 DNA repair – ELG1-dependent DNA repair inhibition; Potency, µM (doses to about 46.1 µM), usual class: inhibitors; HEK293T ELG1-luciferase reporter, luminescence, 16 h; DNA damage induced by 5-fluorouridine; 2.3% of 330,000 active; further: nearly all actives have a fitted effect of over 55% in size
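HEK293T cells expressing luciferase-tagged ELG1 (2,000/well) received 5-Fluorouridine plus compound or DMSO for 16 hr at 37 °C. Luciferase was read by ONE-Glo luminescence after 30 min at room temperature.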
TSHR antagonist – blocks TSH signaling through the human TSH receptor. TSHR-expressing cells, TSH-stimulated cAMP HTRF, 2 h; stronger effect = lower value. P16473. activity change, negative = inhibition, % at 11.5 µM. AID 504810. 0.2% of 330,000 active;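 active means activity change below a set negative limit, meaning inhibition stronger than a set level, cut at about -70% in these data; inconclusive means activity change between two set negative limits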
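Inhibition of cAMP made by TSHR-expressing cells under TSH stimulation (4nM final, EC80; 2 h, 37 deg C) is quantified with a one-step lysis HTRF kit, anti-cAMP cryptate versus cAMP-d2.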
Gal4-VP16 FLuc – counter-screen for ROR gamma inhibitors: Gal4-VP16 reporter; 3.5% of 310,000 active; Potency, µM (top dose mostly 53.6 µM), actives largely listed as inhibitors; Drosophila S2 Gal4-VP16 UAS-luciferase, luminescence, 20 h;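 further: Gal4-VP16 expression switched on by copper sulfate through the metallothionein promoter; nearly all actives have a fitted effect of over 50% in size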
Each line names hits and unclear results; the compound was inactive in the other large screens. Unless noted, the call rests on the fitted dose curve; in most records, active means well fitted curve in the direction sought with a large enough effect; inconclusive means small, poorly fitted or top-dose-only effect, or another doubt; inactive means no such curve, though single readings can be large; an effect the other way counts as inactive or inconclusive.

O=C(NC1CCCCC1)c1ccc(-n2cnnn2)cc1	none
O=C(CCS(=O)(=O)c1ccc(Br)cc1)NCc1ccc(F)cc1	TSHR antagonist -126
Cc1ccc(S(=O)(=O)N(C)c2ccc(OCC(=O)Nc3cccc(-n4cnnn4)c3C)cc2)cc1	ELG1 DNA repair 23µM
Cc1nnc(NC(=O)C2CSC3(C)CCC(=O)N23)s1 (stereo unspecified)	none (no result: RORg inh, FBPA coupling cs, Gal4-VP16 FLuc)
N=C1/C(=C/c2cccn2Cc2ccc(Cl)cc2)C(=O)N=C2SC=CN12	RORg inh 4µM, Gal4-VP16 FLuc 5µM
Cc1ccc(O)c(/C=N/NC(=O)c2[nH]ncc2Br)c1	RORg inh 1.3µM, ELG1 DNA repair inconclusive, Gal4-VP16 FLuc 1.3µM
CCOC(=O)C(C)Sc1nnc(NC(=O)c2ccc3c(c2)OCO3)s1 (stereo unspecified)	RORg inh 10µM
CCN(c1ccccc1)S(=O)(=O)c1ccc(NN)nc1	none (no result: RORg inh, FBPA coupling cs, Gal4-VP16 FLuc)
Cc1cc(NC(c2cccnc2)c2ccc3cccnc3c2O)no1 (stereo unspecified)	RORg inh 3.98µM, ELG1 DNA repair inconclusive, Gal4-VP16 FLuc 6.31µM
Cc1occc1C(=O)N/N=C/c1ccc(Cl)c([N+](=O)[O-])c1	ELG1 DNA repair inconclusive
COc1cccc(C(=O)NCC(=O)OCC(=O)NC2CCCCC2)c1	none (no result: RORg inh, FBPA coupling cs, Gal4-VP16 FLuc)
CC1CN(C(=S)Nc2ccc(SC(F)F)cc2)CC(C)O1 (stereo unspecified)	RORg inh 11µM
COc1cccc(-c2nnc(NC(=O)c3ccccc3Br)o2)c1	RORg inh 5µM, ELG1 DNA repair inconclusive, Gal4-VP16 FLuc 3.2µM
Cc1ccc2c(c1)c(C)cc[n+]2Cc1ccccc1	RORg inh inconclusive
N#CCCn1cc(/C=N/O)c(-c2ccc(-c3ccccc3)cc2)n1	ELG1 DNA repair inconclusive
Cc1nn(-c2ccccc2)c(N2CCCC2)c1/C=N/NC(=S)Nc1ccccc1C(F)(F)F	RORg inh 1.41µM, ELG1 DNA repair inconclusive, Gal4-VP16 FLuc 1µM
O=S(=O)(NCc1ccccn1)c1cc(C(F)(F)F)ccc1Cl	RORg inh 7.1µM, Gal4-VP16 FLuc inconclusive
Fc1ccccc1NC(=S)NN(Cc1ccccc1)c1ccccc1	RORg inh 4.5µM, Gal4-VP16 FLuc 10µM
Oc1c(Br)cc(Br)cc1CNc1cccc2cccnc12	RORg inh 14.1µM, ELG1 DNA repair inconclusive, Gal4-VP16 FLuc 8.91µM
COCc1nnc(NC(=O)CSCc2ccccc2)s1	RORg inh 11.2µM (no result: FBPA coupling cs)
C#CCCCO/N=C1/[C@H]2O[C@@H]2[C@@H](O)[C@H]2[C@H]1CCn1c(=O)n(C)c(=O)n12	none (no result: ELG1 DNA repair, TSHR antagonist)
COC(=O)CC(NC(=O)c1ccc(C)cc1)c1ccccc1 (stereo unspecified)	RORg inh 8.9µM
Cc1cc(C)c2c(N)c(C(=O)c3ccc(Cl)cc3Cl)sc2n1	ELG1 DNA repair 10.3µM
CC(C)C[C@@H](CC(=O)N[C@@H](CCC(=O)O)CC(=O)O)NC(=O)[C@@H]1CNCC[C@H]1NC(=O)C[C@H](CCCN)NC(=O)C[C@H](CO)NC(=O)[C@@H]1CCCC[C@H]1N	none (no result: ELG1 DNA repair, TSHR antagonist)
O=C1/C(=C/N(C(=O)c2ccco2)c2ccc(Cl)cc2)Sc2ccccc21	RORg inh inconclusive, ELG1 DNA repair inconclusive, Gal4-VP16 FLuc inconclusive
CC(C)N(Cc1nc(-c2ccc(Cl)cc2)no1)C(=O)CCCN1C(=O)c2ccccc2C1=O	ELG1 DNA repair 23µM, TSHR antagonist inconclusive
CN(Cc1ccccn1)C(=O)C1CCC(=O)N(Cc2cccc(C(F)(F)F)c2)C1 (stereo unspecified)	none
Cc1ccc(S(=O)(=O)N2CCCCC2)cc1C(=O)NCc1ccc(S(N)(=O)=O)cc1	none (no result: RORg inh, FBPA coupling cs, Gal4-VP16 FLuc)
CCOc1ccc(-n2cc(-c3ccccc3)c3c(=S)nc[nH]c32)cc1	RORg inh 1µM, Gal4-VP16 FLuc 1.12µM
Cc1cccc(NC(=S)NCc2ccc(F)cc2)c1	RORg inh inconclusive, Gal4-VP16 FLuc 12.6µM
O=C1/C(=C\c2ccc(O)c(O)c2)Oc2c1ccc(O[C@@H]1O[C@H](CO)[C@@H](O)[C@H](O)[C@H]1O)c2O	none (no result: ELG1 DNA repair, TSHR antagonist)
Cc1nn2c(NCc3cccnc3)c3c(nc2c1-c1ccccc1)CCC3	none
COc1ccc(NC(=O)COc2ccc(N(C)S(=O)(=O)c3ccc(C)cc3)cc2)cc1	RORg inh inconclusive, ELG1 DNA repair inconclusive
COc1ccc2nc(C)c3c(c2c1)OC(C(C)(Cl)Br)C3 (stereo unspecified)	RORg inh 5.01µM, ELG1 DNA repair inconclusive
COc1cccc(N2CCN(C(=S)Nc3ccccc3)CC2)c1	Gal4-VP16 FLuc inconclusive
CC1C/C(=C/c2ccccn2)C(=O)/C(=C/c2ccccn2)C1 (stereo unspecified)	RORg inh 2.82µM, ELG1 DNA repair 4.61µM, Gal4-VP16 FLuc 1.41µM
CC(C)C[C@H](NC(=O)c1[nH]cnc1C(=O)N[C@@H](C)c1ccccc1)C(=O)OCc1ccccc1	RORg inh inconclusive, ELG1 DNA repair inconclusive, Gal4-VP16 FLuc inconclusive
Cc1ccc(-c2cc(-c3ccccc3[N+](=O)[O-])[nH]n2)c(O)c1	RORg inh 17.8µM, ELG1 DNA repair inconclusive, Gal4-VP16 FLuc inconclusive
Cc1cc(C)cc(NC(=O)CSc2nc(=O)n3cc(C)ccc3n2)c1	none (no result: RORg inh, FBPA coupling cs, Gal4-VP16 FLuc)
CCNC(=S)NNC(=O)c1ccccc1Cl	RORg inh 3.2µM, Gal4-VP16 FLuc 14µM
O=C([C@@H]1Cc2ccccc2CN1)N1CCN(Cc2ccccc2)CC1	none
Cc1c(CCC(=O)N[C@@H](C)C(=O)O)c(=O)oc2cc3oc4c(c3cc12)CCCC4	ELG1 DNA repair inconclusive, Gal4-VP16 FLuc inconclusive
COc1ccc(S(=O)(=O)N2CCN(C(=O)CN3C(=O)NC(C)(c4ccc5ccccc5c4)C3=O)CC2)cc1 (stereo unspecified)	ELG1 DNA repair inconclusive (no result: RORg inh, FBPA coupling cs, Gal4-VP16 FLuc)
CCn1nc(C(=O)Nc2cc(Cl)ccc2-n2cncn2)c2ccccc2c1=O	none (no result: RORg inh, FBPA coupling cs, Gal4-VP16 FLuc)
O=S1(=O)CCOC[C@H](c2ccccc2)N1Cc1cccc(Cl)c1	none
Cc1cc(C)nc(N/N=C/c2ccccc2OCC(=O)O)n1	none
Cc1nnc(N/N=C/c2cc(C)n(-c3ccc(F)cc3)c2C)n1N	RORg inh 11.2µM, FBPA coupling cs -42.2, Gal4-VP16 FLuc inconclusive
COC(=O)c1ccc(OC)c(Cn2c(=O)n(C)c(=O)c3sccc32)c1	ELG1 DNA repair inconclusive
O=c1c2ccc(Cl)cc2nc(-c2ccc([N+](=O)[O-])cc2)n1O	RORg inh 8.91µM, ELG1 DNA repair 9.2µM, Gal4-VP16 FLuc 17.8µM
O=C(COC(=O)C1CCCC1)Nc1ncc(Cl)cc1Cl	ELG1 DNA repair inconclusive (no result: RORg inh, FBPA coupling cs, Gal4-VP16 FLuc)
C=C(C)C(=O)c1cccs1	none (no result: ELG1 DNA repair, TSHR antagonist)
O=C(c1ccccc1)N(Cc1ccc(F)cc1)Cc1nc2ccccc2c(=O)[nH]1	RORg inh 3.5µM, Gal4-VP16 FLuc inconclusive
COc1ccc(CNC(=O)c2cc(S(=O)(=O)N3CCCCC3)ccc2Cl)cc1OC	ELG1 DNA repair 6.5µM (no result: RORg inh, FBPA coupling cs, Gal4-VP16 FLuc)
NC(=S)N/N=C\c1ccccc1OCc1ccccc1	RORg inh 2.2µM, Gal4-VP16 FLuc 3.5µM
